# Measured values: publication PMC11006913
# Positions count from the first letter of the chain named.
# How the values were obtained:
# Assay in all cases: PBM; 200 nM protein, PBS
# Settings in all cases: dsDNA, one strand shown
# HOXA4 [1] = molecular target: HOXA4 (Homo sapiens, UniProt Q00056 201-287, W262R)
# SIX6 [2] = molecular target: T1, SIX6 (Homo sapiens, UniProt O95475 114-200, T165P)
# T1 sequence: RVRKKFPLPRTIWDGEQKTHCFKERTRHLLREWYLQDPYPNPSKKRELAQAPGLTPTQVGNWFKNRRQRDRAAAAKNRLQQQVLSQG
# HOXA4 [3] = molecular target: HOXA4 (Homo sapiens, UniProt Q00056 201-287, R217L)
# SIX6 [4] = molecular target: T2, SIX6 (Homo sapiens, UniProt O95475 114-200, T139Q)
# T2 sequence: T1 sequence with T26Q, P52T
# HOXA4 [5] = molecular target: HOXA4 (Homo sapiens, UniProt Q00056 201-287)
# HOXA4 [6] = molecular target: HOXA4 (Homo sapiens, UniProt Q00056 201-287, W262F)
# HOXC9 [7] = molecular target: HOXC9 (Homo sapiens, UniProt P31274 178-260, K195R)
# ALX4 [8] = molecular target: ALX4 (Homo sapiens, UniProt Q9H161 200-286)
# ALX4 [9] = molecular target: ALX4 (Homo sapiens, UniProt Q9H161 200-286, Q225E)
# HOXC9 [10] = molecular target: HOXC9 (Homo sapiens, UniProt P31274 178-260)
# HOXC9 [11] = molecular target: HOXC9 (Homo sapiens, UniProt P31274 178-260, R193K)
# HOXC9 [12] = molecular target: HOXC9 (Homo sapiens, UniProt P31274 178-260, R222W)
# HOXC10 [13] = molecular target: HOXC10 (Homo sapiens, UniProt Q9NYD6 254-340)
# PRRX1 [14] = molecular target: PRRX1 (Homo sapiens, UniProt P54821 80-166, F113S)
# HOXA2 [15] = molecular target: HOXA2 (Homo sapiens, UniProt O43364 129-215, R185T)
# HOXA2 [16] = molecular target: HOXA2 (Homo sapiens, UniProt O43364 129-215, R185K)
# HOXC10 [17] = molecular target: HOXC10 (Homo sapiens, UniProt Q9NYD6 254-340, K271E)
# HOXA2 [18] = molecular target: HOXA2 (Homo sapiens, UniProt O43364 129-215, Y150S)
# PRRX1 [19] = molecular target: PRRX1 (Homo sapiens, UniProt P54821 80-166)
# HOXA2 [20] = molecular target: HOXA2 (Homo sapiens, UniProt O43364 129-215)
# HOXB6 [21] = molecular target: HOXB6 (Homo sapiens, UniProt P17509 132-218, K202E)
# ALX1 [22] = molecular target: ALX1 (Homo sapiens, UniProt Q15699 118-204, L144V)
# ALX3 [23] = molecular target: ALX3 (Homo sapiens, UniProt O95076 139-225, N203Q)
# ALX1 [24] = molecular target: ALX1 (Homo sapiens, UniProt Q15699 118-204, L144R)
# ALX3 [25] = molecular target: ALX3 (Homo sapiens, UniProt O95076 139-225)
# ALX3 [26] = molecular target: ALX3 (Homo sapiens, UniProt O95076 139-225, L168Q)
# ALX3 [27] = molecular target: ALX3 (Homo sapiens, UniProt O95076 139-225, L168V)
# NKX3-2 [28] = molecular target: NKX3-2 (Homo sapiens, UniProt P78367 192-278, P234S)
# ALX1 [29] = molecular target: ALX1 (Homo sapiens, UniProt Q15699 118-204)
# ALX3 [30] = molecular target: ALX3 (Homo sapiens, UniProt O95076 139-225, N203S)
# HOXB6 [31] = molecular target: HOXB6 (Homo sapiens, UniProt P17509 132-218)
# NKX3-2 [32] = molecular target: NKX3-2 (Homo sapiens, UniProt P78367 192-278)
# Chain of NKX3-2 (Homo sapiens, UniProt P78367 192-278) (P78367 192-278): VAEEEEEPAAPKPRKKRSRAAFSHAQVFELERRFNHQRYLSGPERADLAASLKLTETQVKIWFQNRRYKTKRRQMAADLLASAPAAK
# Chain of HOXA4 (Homo sapiens, UniProt Q00056 201-287) (Q00056 201-287): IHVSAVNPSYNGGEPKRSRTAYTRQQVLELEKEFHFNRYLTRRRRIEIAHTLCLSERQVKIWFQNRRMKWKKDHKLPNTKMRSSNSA
# Chain of HOXA4 (Homo sapiens, UniProt Q00056 201-287, W262R) (Q00056 201-287 W262R): as the sequence (Q00056 201-287) above, with W62R counted along it
# Chain of HOXA4 (Homo sapiens, UniProt Q00056 201-287, R217L) (Q00056 201-287 R217L): as the sequence (Q00056 201-287) above, with R17L counted along it
# Chain of HOXA4 (Homo sapiens, UniProt Q00056 201-287, W262F) (Q00056 201-287 W262F): as the sequence (Q00056 201-287) above, with W62F counted along it
# Chain of HOXC10 (Homo sapiens, UniProt Q9NYD6 254-340, K271E) (Q9NYD6 254-340 K271E): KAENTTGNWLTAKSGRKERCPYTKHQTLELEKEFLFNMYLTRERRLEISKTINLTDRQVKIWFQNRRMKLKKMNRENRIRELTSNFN
# Chain of HOXC9 (Homo sapiens, UniProt P31274 178-260, K195R) (P31274 178-260 K195R): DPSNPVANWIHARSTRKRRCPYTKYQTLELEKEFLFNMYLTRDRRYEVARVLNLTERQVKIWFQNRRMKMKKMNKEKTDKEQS
# Chain of HOXC10 (Homo sapiens, UniProt Q9NYD6 254-340) (Q9NYD6 254-340): as the sequence (Q9NYD6 254-340 K271E) above, with E18K counted along it
# Chain of HOXC9 (Homo sapiens, UniProt P31274 178-260) (P31274 178-260): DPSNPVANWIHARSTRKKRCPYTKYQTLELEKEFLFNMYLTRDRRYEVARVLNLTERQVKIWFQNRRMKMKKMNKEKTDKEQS
# Chain of HOXC9 (Homo sapiens, UniProt P31274 178-260, R222W) (P31274 178-260 R222W): as the sequence (P31274 178-260) above, with R45W counted along it
# Chain of ALX4 (Homo sapiens, UniProt Q9H161 200-286) (Q9H161 200-286): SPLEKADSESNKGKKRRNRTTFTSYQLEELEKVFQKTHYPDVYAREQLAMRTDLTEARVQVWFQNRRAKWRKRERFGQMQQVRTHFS
# Chain of ALX4 (Homo sapiens, UniProt Q9H161 200-286, Q225E) (Q9H161 200-286 Q225E): as the sequence (Q9H161 200-286) above, with Q26E counted along it
# Chain of HOXC9 (Homo sapiens, UniProt P31274 178-260, R193K) (P31274 178-260 R193K): as the sequence (P31274 178-260) above, with R16K counted along it
# Chain of ALX3 (Homo sapiens, UniProt O95076 139-225, L168Q) (O95076 139-225 L168Q): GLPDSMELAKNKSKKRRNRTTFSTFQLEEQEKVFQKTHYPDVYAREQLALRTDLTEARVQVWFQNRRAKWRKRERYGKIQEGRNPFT
# Chain of HOXB6 (Homo sapiens, UniProt P17509 132-218) (P17509 132-218): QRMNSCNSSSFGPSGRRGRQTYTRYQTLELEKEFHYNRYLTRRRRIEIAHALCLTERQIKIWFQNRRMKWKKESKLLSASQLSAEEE
# Chain of NKX3-2 (Homo sapiens, UniProt P78367 192-278, P234S) (P78367 192-278 P234S): as the sequence (P78367 192-278) above, with P43S counted along it
# Chain of HOXA2 (Homo sapiens, UniProt O43364 129-215, Y150S) (O43364 129-215 Y150S): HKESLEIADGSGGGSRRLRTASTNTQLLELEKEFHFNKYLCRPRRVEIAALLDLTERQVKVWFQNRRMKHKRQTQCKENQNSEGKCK
# Chain of ALX3 (Homo sapiens, UniProt O95076 139-225, N203Q) (O95076 139-225 N203Q): as the sequence (O95076 139-225 L168Q) above, with Q30L, N65Q counted along it
# Chain of ALX1 (Homo sapiens, UniProt Q15699 118-204) (Q15699 118-204): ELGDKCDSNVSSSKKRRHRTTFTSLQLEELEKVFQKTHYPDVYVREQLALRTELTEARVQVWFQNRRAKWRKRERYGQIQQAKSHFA
# Chain of ALX3 (Homo sapiens, UniProt O95076 139-225) (O95076 139-225): as the sequence (O95076 139-225 L168Q) above, with Q30L counted along it
# Chain of ALX1 (Homo sapiens, UniProt Q15699 118-204, L144V) (Q15699 118-204 L144V): as the sequence (Q15699 118-204) above, with L27V counted along it
# Chain of HOXA2 (Homo sapiens, UniProt O43364 129-215) (O43364 129-215): as the sequence (O43364 129-215 Y150S) above, with S22Y counted along it
# Chain of ALX3 (Homo sapiens, UniProt O95076 139-225, N203S) (O95076 139-225 N203S): as the sequence (O95076 139-225 L168Q) above, with Q30L, N65S counted along it
# Chain of PRRX1 (Homo sapiens, UniProt P54821 80-166, F113S) (P54821 80-166 F113S): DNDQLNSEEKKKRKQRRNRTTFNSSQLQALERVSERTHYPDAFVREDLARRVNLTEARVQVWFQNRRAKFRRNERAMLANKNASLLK
# Chain of ALX1 (Homo sapiens, UniProt Q15699 118-204, L144R) (Q15699 118-204 L144R): as the sequence (Q15699 118-204) above, with L27R counted along it
# Chain of PRRX1 (Homo sapiens, UniProt P54821 80-166) (P54821 80-166): as the sequence (P54821 80-166 F113S) above, with S34F counted along it
# Chain of HOXA2 (Homo sapiens, UniProt O43364 129-215, R185T) (O43364 129-215 R185T): as the sequence (O43364 129-215 Y150S) above, with S22Y, R57T counted along it
# Chain of ALX3 (Homo sapiens, UniProt O95076 139-225, L168V) (O95076 139-225 L168V): as the sequence (O95076 139-225 L168Q) above, with Q30V counted along it
# Chain of HOXB6 (Homo sapiens, UniProt P17509 132-218, K202E) (P17509 132-218 K202E): as the sequence (P17509 132-218) above, with K71E counted along it
# Chain of HOXA2 (Homo sapiens, UniProt O43364 129-215, R185K) (O43364 129-215 R185K): as the sequence (O43364 129-215 Y150S) above, with S22Y, R57K counted along it
sequence,measurement,setting,value
GATCCCCC,binding signal,HOXA4 [1],"9.9 upbm affinity estimate (log intensity, higher = more binding, comparable within an allelic series)"
same,binding signal,SIX6 [2],"9.3 upbm affinity estimate (log intensity, higher = more binding, comparable within an allelic series)"
same,binding signal,HOXA4 [3],"9.87 upbm affinity estimate (log intensity, higher = more binding, comparable within an allelic series)"
same,binding signal,SIX6 [4],"11.1 upbm affinity estimate (log intensity, higher = more binding, comparable within an allelic series)"
same,binding signal,HOXA4 [5],"9.93 upbm affinity estimate (log intensity, higher = more binding, comparable within an allelic series)"
same,binding signal,HOXA4 [6],"9.82 upbm affinity estimate (log intensity, higher = more binding, comparable within an allelic series)"
GCCTCCCA,binding signal,HOXA4 [1],"9.78 upbm affinity estimate (log intensity, higher = more binding, comparable within an allelic series)"
same,binding signal,HOXC9 [7],"9.58 upbm affinity estimate (log intensity, higher = more binding, comparable within an allelic series)"
same,binding signal,ALX4 [8],"8.34 upbm affinity estimate (log intensity, higher = more binding, comparable within an allelic series)"
same,binding signal,ALX4 [9],"8.34 upbm affinity estimate (log intensity, higher = more binding, comparable within an allelic series)"
same,binding signal,HOXA4 [3],"9.83 upbm affinity estimate (log intensity, higher = more binding, comparable within an allelic series)"
same,binding signal,HOXC9 [10],"9.69 upbm affinity estimate (log intensity, higher = more binding, comparable within an allelic series)"
same,binding signal,HOXC9 [11],"9.59 upbm affinity estimate (log intensity, higher = more binding, comparable within an allelic series)"
same,binding signal,HOXA4 [5],"9.75 upbm affinity estimate (log intensity, higher = more binding, comparable within an allelic series)"
same,binding signal,HOXC9 [12],"9.65 upbm affinity estimate (log intensity, higher = more binding, comparable within an allelic series)"
same,binding signal,HOXA4 [6],"9.77 upbm affinity estimate (log intensity, higher = more binding, comparable within an allelic series)"
CAGGCTTC,binding signal,HOXA4 [1],"9.89 upbm affinity estimate (log intensity, higher = more binding, comparable within an allelic series)"
same,binding signal,HOXC9 [7],"9.38 upbm affinity estimate (log intensity, higher = more binding, comparable within an allelic series)"
same,binding signal,HOXC10 [13],"9.9 upbm affinity estimate (log intensity, higher = more binding, comparable within an allelic series)"
same,binding signal,PRRX1 [14],"9.37 upbm affinity estimate (log intensity, higher = more binding, comparable within an allelic series)"
same,binding signal,HOXA2 [15],"7.14 upbm affinity estimate (log intensity, higher = more binding, comparable within an allelic series)"
same,binding signal,HOXA4 [3],"9.71 upbm affinity estimate (log intensity, higher = more binding, comparable within an allelic series)"
same,binding signal,HOXC9 [10],"9.43 upbm affinity estimate (log intensity, higher = more binding, comparable within an allelic series)"
same,binding signal,HOXC9 [11],"9.37 upbm affinity estimate (log intensity, higher = more binding, comparable within an allelic series)"
same,binding signal,HOXA2 [16],"10.5 upbm affinity estimate (log intensity, higher = more binding, comparable within an allelic series)"
same,binding signal,HOXA4 [5],"9.69 upbm affinity estimate (log intensity, higher = more binding, comparable within an allelic series)"
same,binding signal,HOXC10 [17],"9.96 upbm affinity estimate (log intensity, higher = more binding, comparable within an allelic series)"
same,binding signal,HOXC9 [12],"9.74 upbm affinity estimate (log intensity, higher = more binding, comparable within an allelic series)"
same,binding signal,HOXA2 [18],"10.4 upbm affinity estimate (log intensity, higher = more binding, comparable within an allelic series)"
same,binding signal,HOXA4 [6],"9.89 upbm affinity estimate (log intensity, higher = more binding, comparable within an allelic series)"
same,binding signal,PRRX1 [19],"9.5 upbm affinity estimate (log intensity, higher = more binding, comparable within an allelic series)"
same,binding signal,HOXA2 [20],"7.25 upbm affinity estimate (log intensity, higher = more binding, comparable within an allelic series)"
CCCCACGG,binding signal,HOXA4 [1],"9.8 upbm affinity estimate (log intensity, higher = more binding, comparable within an allelic series)"
same,binding signal,HOXC10 [13],"10.1 upbm affinity estimate (log intensity, higher = more binding, comparable within an allelic series)"
same,binding signal,HOXA4 [3],"9.68 upbm affinity estimate (log intensity, higher = more binding, comparable within an allelic series)"
same,binding signal,HOXA4 [5],"9.82 upbm affinity estimate (log intensity, higher = more binding, comparable within an allelic series)"
same,binding signal,HOXC10 [17],"10 upbm affinity estimate (log intensity, higher = more binding, comparable within an allelic series)"
same,binding signal,HOXA4 [6],"9.88 upbm affinity estimate (log intensity, higher = more binding, comparable within an allelic series)"
CCGAAGGC,binding signal,HOXA4 [1],"9.78 upbm affinity estimate (log intensity, higher = more binding, comparable within an allelic series)"
same,binding signal,ALX4 [8],"8.05 upbm affinity estimate (log intensity, higher = more binding, comparable within an allelic series)"
same,binding signal,ALX4 [9],"8.35 upbm affinity estimate (log intensity, higher = more binding, comparable within an allelic series)"
same,binding signal,HOXA4 [3],"9.88 upbm affinity estimate (log intensity, higher = more binding, comparable within an allelic series)"
same,binding signal,HOXA4 [5],"9.96 upbm affinity estimate (log intensity, higher = more binding, comparable within an allelic series)"
same,binding signal,HOXA4 [6],"9.89 upbm affinity estimate (log intensity, higher = more binding, comparable within an allelic series)"
CAGCCTCC,binding signal,HOXA4 [1],"9.65 upbm affinity estimate (log intensity, higher = more binding, comparable within an allelic series)"
same,binding signal,HOXB6 [21],"8.86 upbm affinity estimate (log intensity, higher = more binding, comparable within an allelic series)"
same,binding signal,HOXA4 [3],"9.73 upbm affinity estimate (log intensity, higher = more binding, comparable within an allelic series)"
same,binding signal,ALX1 [22],"6.61 upbm affinity estimate (log intensity, higher = more binding, comparable within an allelic series)"
same,binding signal,ALX3 [23],"7.63 upbm affinity estimate (log intensity, higher = more binding, comparable within an allelic series)"
same,binding signal,ALX1 [24],"6.48 upbm affinity estimate (log intensity, higher = more binding, comparable within an allelic series)"
same,binding signal,HOXA4 [5],"9.62 upbm affinity estimate (log intensity, higher = more binding, comparable within an allelic series)"
same,binding signal,ALX3 [25],"7.74 upbm affinity estimate (log intensity, higher = more binding, comparable within an allelic series)"
same,binding signal,ALX3 [26],"7.64 upbm affinity estimate (log intensity, higher = more binding, comparable within an allelic series)"
same,binding signal,ALX3 [27],"7.62 upbm affinity estimate (log intensity, higher = more binding, comparable within an allelic series)"
same,binding signal,NKX3-2 [28],"10.7 upbm affinity estimate (log intensity, higher = more binding, comparable within an allelic series)"
same,binding signal,ALX1 [29],"6.39 upbm affinity estimate (log intensity, higher = more binding, comparable within an allelic series)"
same,binding signal,HOXA4 [6],"9.71 upbm affinity estimate (log intensity, higher = more binding, comparable within an allelic series)"
same,binding signal,ALX3 [30],"7.61 upbm affinity estimate (log intensity, higher = more binding, comparable within an allelic series)"
same,binding signal,HOXB6 [31],"8.88 upbm affinity estimate (log intensity, higher = more binding, comparable within an allelic series)"
same,binding signal,NKX3-2 [32],"10.7 upbm affinity estimate (log intensity, higher = more binding, comparable within an allelic series)"
